# Rows were chosen to be rich in hits. Some 12% of all compounds tested hit in one or more screens of this group.
# PI5P4Ka inh – blocks human PI5P4K alpha kinase activity; PI5P4Kalpha enzyme, ADP-Glo luminescence, 60 min; active compounds read low; max response, %; 330,000 compounds, 1.2% hits; AID 652105; active = max response of -50% or lower; inconclusive = between -30% and -50%; inactive = -30% or higher; also: value at the top dose of about 77 µM; % is scaled to controls: 0 for no effect and ±100 for the full control effect
#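 Compounds were pin-transferred onto PI5P4Kalpha and substrate in HEPES pH 7.4 buffer with EGTA, CHAPS and 5% DMSO. ATP (5 microM final) started the reaction, which ran 60 minutes at room temperature before ADP-Glo detection.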
# BAZ2B block – inhibitors of human BAZ2B bromodomain; AID 504333; Potency, µM (titrated, usually from 114 µM), inactives show at the highest dose activity change, negative = inhibition, hits mostly inhibitors; AlphaScreen BAZ2B-H3K14Ac peptide displacement; 360,000 compounds, 4.4% hits; also: potency is read from the fitted curve at half-maximal effect; % is scaled to controls: 0 for no effect and ±100 for the full control effect; nearly all actives have a fitted effect of over 60% in size
#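 AlphaScreen displacement: compounds (up to 110uM) incubated 30 min at room temperature with a preformed 50 nM BAZ2B/50 nM biotinylated H3K14Ac peptide complex in PBS pH 7.4 with Tween-20. Donor and acceptor beads at 10 ug/mL final added, 20 min light-protected before reading.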
# PLK1 PBD block – blocks phosphopeptide binding to human PLK1 polo-box domain. Plk1 PBD binding of FITC phosphopeptide, fluorescence polarization. Potency, µM, without a hit: max response, negative = inhibition, hits mostly inhibitors. 360,000 compounds, 2.8% hits; also: potency is read from the fitted curve at half-maximal effect; series mostly up to about 57 µM; % is scaled to controls: 0 for no effect and ±100 for the full control effect; nearly all actives have a fitted effect of over 65% in size
# HP1b binding inh – blocks HP1-beta chromodomain binding to methylated histone tails; P83916; AlphaScreen HP1-beta / biotin-H3K9me3 peptide binding; Potency, µM (doses to about 114 µM), inactives show at the highest dose activity change, negative = inhibition, usual class: inhibitors; 390,000 compounds, 0.56% hits; AID 540317; also: potency is read from the fitted curve at half-maximal effect; nearly all actives have a fitted effect of over 70% in size
# Target sequence (P83916 whole entry, looked up): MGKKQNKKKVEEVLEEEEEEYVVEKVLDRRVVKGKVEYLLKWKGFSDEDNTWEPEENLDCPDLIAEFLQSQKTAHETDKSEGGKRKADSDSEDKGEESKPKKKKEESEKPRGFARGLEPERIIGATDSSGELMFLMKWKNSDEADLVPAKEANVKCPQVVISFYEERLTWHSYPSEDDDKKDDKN
#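 HP1-beta protein (50 nM final) preincubated 30 min at room temperature with biotinylated H3(1-18)K9me3 peptide (50 nM) in PBS pH 7.4, 0.01% Tween-20, then compound added for 30 min. AlphaScreen streptavidin donor/nickel chelate acceptor beads (10 ug/mL final), 30 min dark, luminescence read.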
# JMJD2A Tudor – JMJD2A Tudor domain (human) inhibition; AlphaScreen JMJD2A-Tudor / H3K4me3 peptide binding; O75164; AID 504339; Potency, µM (top dose mostly 114 µM), for inactives: top-dose activity change, negative = inhibition, usual class: inhibitors; 390,000 compounds, 4.4% hits; also: potency is read from the fitted curve at half-maximal effect; % is scaled to controls: 0 for no effect and ±100 for the full control effect; nearly all actives have a fitted effect of over 50% in size
# G9a inh – inhibitors of human histone lysine methyltransferase G9a. Q96KQ7. 350,000 compounds, 8.8% hits. Potency, µM (series often up to 102 µM), inactives show at the highest dose activity, negative = inhibition, hits mostly inhibitors. G9a H3K9 monomethylation, AlphaScreen, 2 h; also: potency is read from the fitted curve at half-maximal effect; % is scaled to controls: 0 for no effect and ±100 for the full control effect; nearly all actives have a fitted effect of over 75% in size
# Target sequence (Q96KQ7 913-1193 limits assumed): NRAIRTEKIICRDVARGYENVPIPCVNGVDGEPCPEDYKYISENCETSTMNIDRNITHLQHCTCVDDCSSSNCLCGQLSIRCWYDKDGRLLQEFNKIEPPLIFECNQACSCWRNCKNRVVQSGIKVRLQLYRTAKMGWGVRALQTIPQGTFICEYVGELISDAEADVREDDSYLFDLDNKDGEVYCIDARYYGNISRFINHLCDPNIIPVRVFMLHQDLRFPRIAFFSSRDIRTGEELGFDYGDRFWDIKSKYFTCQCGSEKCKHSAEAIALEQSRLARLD
#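 Compounds were preincubated with 20 nM G9a for 15 min, after which biotinylated H3K9 peptide (500 nM) and SAM (20 uM) started a 2 h room-temperature reaction. Monomethylated product was quantified by antibody-based AlphaScreen chemiluminescence.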
# An asterisk follows results filed as active; ? = inconclusive; / = no result given; [ ] = dose if it differs, or a comment. Unless noted, calls follow the shape of the dose curve; as a rule, active = well fitted curve in the direction sought with a large enough effect; inconclusive = small, poorly fitted or top-dose-only effect, or another doubt; inactive = no such curve, though single readings can be large; an effect the other way counts as inactive or inconclusive.
SMILES,PI5P4Ka inh,BAZ2B block,PLK1 PBD block,HP1b binding inh,JMJD2A Tudor,G9a inh
CN1CCN(S(=O)(=O)c2cccc(C(=O)Nc3cc(Cl)ccc3N3CCOCC3)c2)CC1,8.9,-3.0%,-1.7%,15.3%,-13.1%,15.8µM*
COc1ccccc1NS(=O)(=O)c1ccc(O)c(NC(=S)NCC2CCCO2)c1 (stereo not given),-18.9,-9.1%,13.4µM*,?,-13.8%,/
CCCCCCCCCCOC(=O)C[N+](C)(C)C/C=C(/C)Cl,-7.3,-3.6%,29.9µM*,8.0%,-13.4%,8.8%[59 µM]
COc1ccc(CNCc2cc(C)c(OC)cc2C)c(OC)c1,-3.9,50.1µM*,2.3%,?,20µM*,/
CC(C)(C)CC(C)(C)c1cc(Cc2cc(C(C)(C)CC(C)(C)C)cc(-n3nc4ccccc4n3)c2O)c(O)c(-n2nc3ccccc3n2)c1,/,/,/,/,/,2.4%[12.7 µM]
COc1ccc(S(=O)(=O)CC2(O)CCN(C(=O)CC(C)C)CC2)cc1,3.7,12.9%,-7.8%,14.7%,-8.6%,54.9%
Cc1nc(NC(=S)NC(=O)c2cncc(Br)c2)ccc1Br,-20.1,-27.7%,21.2µM*,6.3%,17.8µM*,/
CCCCCC1CC(=O)C=C(C)C1C(=O)OC (stereo not given),-7.8,18.9%,-3.1%,46.9%,4.9%,/
COC(=O)c1ccccc1NC(=S)NC(=O)c1cccc2ccccc12,-11.1,?,6.7µM*,-20.5%,-16.4%[11.4 µM],6.4%
N#Cc1nc(Nc2cccc(Br)c2)nc(NC2CCCC2)n1,/,/,/,/,-16.4%,/
CCOc1ccccc1C(=O)N1CCc2cc(OC)c(OC)cc2C1COc1ccc2c(C)cc(=O)oc2c1 (stereo not given),/,-13.0%,/,2.9%,-20.5%,?
S=C(NCc1ccco1)N1CCN(c2nc(-c3ccccc3)cs2)CC1,-3.4,-31.5%,-20.0%,?,-31.9%,-7.5%
COc1ccc(OCC(O)CN2CCN(c3ccccc3)CC2)cc1 (stereo not given),-0.1,-11.6%,5.4%,22.0%,?,28.6%[0.501 µM]
O=S(=O)(Nc1ccc2c(c1)nc1n2CCN(Cc2ccccc2)C1)c1ccc(F)cc1,-15.9,-31.6%,-16.9%,48.0%,89.1µM*,?
O=C(NN=C1CCCC1)c1ccccc1O,-6.4,-6.7%,-4.1%,39.9%,?,/
COc1ccc(/C(C)=N/NC(=O)c2nnn(-c3nonc3N)c2CN(C)c2ccccc2)cc1,-1.4,-3.6%,1.6%,33.7%,3.1%,18.3%
CC1=C(c2ccc(Cl)cc2)[N+](=O)C(C)(C)N1[O-],?,-2.4%,11.9µM*,-10.7%,-25.6%,50.1µM*
COc1ccccc1/C=C/CN1CC(C)OC(C)C1 (stereo not given),/,44.7µM*,-3.5%,?,3.16µM*,?
COCCNC(=S)NCc1cccs1,4.1,-5.3%,-4.0%,17.9%,-0.7%,28.2µM*
Cc1ccccc1CNC(=O)C1CCCN(c2nnc(C)c3c(C)n(-c4ccccc4)nc23)C1 (stereo not given),14.2,?,-16.0%,14.4%,?,56.2µM*
COc1ccccc1-c1nc(S(=O)(=O)c2ccccc2)c(N2CCCCC2)o1,-17.6,-23.1%,?,?,79.4µM*,25.1µM*
O=S(=O)(NCCc1cn2ccccc2n1)c1ccc2c(c1)CCCC2,-3.3,-34.9%,-13.5%,31.1%,-17.7%,50.1µM*
Cc1ccc2c(c1)S(=O)(=O)c1ccc3ccccc3c1N2,0.1,/,-4.3%,13.8%,-11.1%,/
CCN(CC)c1ccc(NC(=O)c2c(C)nn(-c3ccc(F)cc3)c2-n2cccc2)c(C)c1,/,35.5µM*,/,-21.2%,31.6µM*,3.16µM*
S=C(NCCc1ccccc1)NCc1cccs1,-8.8,17.2%,-15.2%,12.6%,-8.7%,24.9%[59 µM]
COc1ccccc1N1CCN(C(=O)CSc2nc3ccccc3[nH]2)CC1,/,-3.7%,-8.3%,4.2%,-6.6%,7.94µM*

# Screens as filed in PubChem.
